In PubChem BioAssay AID1159580 (chemical genetic matrix, 2015):
The campaign covered roughly 5,500 compounds. About 2,000 (36%) were called active. Another 18% or so got no clear call; they are omitted. No stated cut-off is given here; in the data, active means normalized growth mostly below about 0.91 (no sharp cut-off); inconclusive means no clear call, values can overlap the other calls; inactive means mostly above about 0.92. The list shows a part of the results.

Test: chemical genetic growth profiling, strain panel (AID 1159580);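 further: tested at 20 µM; growth read once vehicle control cultures reached saturation at 30 °C; 1 = growth at the plate median or of vehicle wells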
Settings: S. cerevisiae deletion strains, growth OD
[1] = locus YAR019C, strain CDC15, stronger effect = lower value
[2] = locus YBL105C, strain PKC1, stronger effect = lower value
[3] = locus YBR135W, strain CKS1, stronger effect = lower value
[4] = locus YBR136W, strain MEC1, stronger effect = lower value
[5] = locus YBR160W, strain CDC28, stronger effect = lower value
[6] = locus YDL017W, strain CDC7, stronger effect = lower value
[7] = locus YDL028C, strain MPS1, stronger effect = lower value
[8] = locus YDL101C, strain DUN1, stronger effect = lower value
[9] = locus YDL108W, strain KIN28, stronger effect = lower value
[10] = locus YDL132W, strain cdc53, stronger effect = lower value
[11] = locus YDL214C, strain PRR2, stronger effect = lower value
[12] = locus YDR052C, strain DBF4, stronger effect = lower value
[13] = locus YDR054C, strain cdc34, stronger effect = lower value
[14] = locus YDR226W, strain ADK1, stronger effect = lower value
[15] = locus YDR477W, strain SNF1, stronger effect = lower value
[16] = locus YER123W, strain YCK3, stronger effect = lower value
[17] = locus YER133W, strain GLC7, stronger effect = lower value
[18] = locus YFL009W, strain cdc4, stronger effect = lower value
[19] = locus YFL029C, strain CAK1, stronger effect = lower value
[20] = locus YFR003C, strain YPI1, stronger effect = lower value
[21] = locus YFR019W, strain FAB1, stronger effect = lower value
[22] = locus YFR028C, strain CDC14, stronger effect = lower value
[23] = locus YGR040W, strain KSS1, stronger effect = lower value
[24] = locus YGR052W, strain FMP48, stronger effect = lower value
[25] = locus YGR092W, strain DBF2, stronger effect = lower value
[26] = locus YHR030C, strain SLT2, stronger effect = lower value
[27] = locus YHR079C, strain IRE1, stronger effect = lower value
[28] = locus YHR082C, strain KSP1, stronger effect = lower value
[29] = locus YHR205W, strain SCH9, stronger effect = lower value
[30] = locus YIL147C, strain SLN1, stronger effect = lower value
[31] = locus YJL095W, strain BCK1, stronger effect = lower value
[32] = locus YJL128C, strain PBS2, stronger effect = lower value
[33] = locus YJL157C, strain FAR1, stronger effect = lower value
[34] = locus YJR016C, strain ILV3, stronger effect = lower value
[35] = locus YJR066W, strain TOR1 (second series), stronger effect = lower value
[36] = locus YJR066W, strain TOR1, stronger effect = lower value
[37] = locus YKL048C, strain ELM1, stronger effect = lower value
[38] = locus YKL067W, strain YNK1, stronger effect = lower value
[39] = locus YKL101W, strain HSL1, stronger effect = lower value
[40] = locus YKL193C, strain SDS22, stronger effect = lower value
[41] = locus YKL203C, strain TOR2, stronger effect = lower value
[42] = locus YLR113W, strain HOG1, stronger effect = lower value
[43] = locus YLR133W, strain CKI1, stronger effect = lower value
[44] = locus YLR403W, strain SFP1, stronger effect = lower value
[45] = locus YML070W, strain DAK1, stronger effect = lower value
[46] = locus YMR001C, strain CDC5, stronger effect = lower value
[47] = locus YMR205C, strain PFK2 (second series), stronger effect = lower value
[48] = locus YMR277W, strain FCP1, stronger effect = lower value
[49] = locus YNL006W, strain LST8, stronger effect = lower value
[50] = locus YNL020C, strain ARK1, stronger effect = lower value
[51] = locus YNL161W, strain CBK1, stronger effect = lower value
[52] = locus YNL183C, strain NPR1, stronger effect = lower value
[53] = locus YNL207W, strain RIO2, stronger effect = lower value
[54] = locus YNL222W, strain SSU72, stronger effect = lower value
[55] = locus YNL307C, strain MCK1 (second series), stronger effect = lower value
[56] = locus YOL078W, strain AVO1, stronger effect = lower value
[57] = locus YOL136C, strain PFK27, stronger effect = lower value
[58] = locus YOR061W, strain CKA2, stronger effect = lower value
[59] = locus YOR119C, strain RIO1, stronger effect = lower value
[60] = locus YOR231W, strain MKK1, stronger effect = lower value
[61] = locus YOR329C, strain SCD5, stronger effect = lower value
[62] = locus YPL031C, strain PHO85, stronger effect = lower value
[63] = locus YPL153C, strain RAD53, stronger effect = lower value
[64] = locus YPL204W, strain HRR25, stronger effect = lower value
[65] = locus YPL209C, strain IPL1, stronger effect = lower value
[66] = locus YPL256C, strain CLN2, stronger effect = lower value
[67] = locus YPR025C, strain CCL1, stronger effect = lower value
[68] = locus YPR106W, strain ISR1, stronger effect = lower value
[69] = locus YPR111W, strain DBF20, stronger effect = lower value
[70] = strain NNK1, stronger effect = lower value
[71] = strain TSCII, stronger effect = lower value

Measured: normalized growth

O=C1/C(=C/c2c[nH]c3ccccc23)CSc2ccccc21
inactive: [1] 0.989 | [2] 0.975 | [3] 0.981 | [4] 0.966 | [5] 0.99 | [6] 0.983 | [7] 0.979 | [8] 0.98 | [9] 0.987 | [10] 0.99 | [11] 0.938 | [12] 0.985 | [13] 0.987 | [14] 0.983 | [15] 0.961 | [16] 0.906 | [17] 0.948 | [18] 0.988 | [19] 0.988 | [20] 0.987 | [21] 0.973 | [22] 0.98 | [23] 0.947 | [24] 1.04 | [25] 0.945 | [26] 1.07 | [27] 1.06 | [28] 1.01 | [29] 0.957 | [30] 0.965 | [31] 1.02 | [32] 0.944 | [33] 0.943 | [34] 0.98 | [35] 0.913 | [36] 1.03 | [37] 0.949 | [38] 0.964 | [39] 0.945 | [40] 0.984 | [41] 1.02 | [42] 1.05 | [43] 0.975 | [44] 0.942 | [45] 0.944 | [46] 0.976 | [47] 0.979 | [48] 0.983 | [49] 0.993 | [50] 0.948 | [51] 0.991 | [52] 1.05 | [53] 0.997 | [54] 0.982 | [55] 0.995 | [56] 0.994 | [57] 0.931 | [58] 0.958 | [59] 0.982 | [60] 1.05 | [61] 0.99 | [62] 0.947 | [63] 0.924 | [64] 0.928 | [65] 0.989 | [66] 1.04 | [67] 0.986 | [68] 0.978 | [69] 0.979 | [70] 0.98 | [71] 0.984

O=C1Nc2ccccc2/C1=C\c1c[nH]c2ccccc12
active: [1] 0.472 | [2] 0.627 | [4] 0.88 | [5] 0.843 | [6] 0.717 | [8] 0.491 | [10] 0.628 | [11] 0.289 | [12] 0.91 | [13] 0.432 | [14] 0.84 | [15] 0.135 | [16] 0.249 | [17] 0.202 | [18] 0.526 | [19] 0.472 | [20] 0.894 | [21] 0.168 | [22] 0.753 | [23] 0.164 | [24] 0.126 | [25] 0.109 | [26] 0.101 | [27] 0.1 | [28] 0.136 | [29] 0.0414 | [30] 0.814 | [31] 0.0968 | [33] 0.239 | [35] 0.111 | [36] 0.111 | [37] 0.325 | [38] 0.407 | [39] 0.242 | [40] 0.618 | [41] 0.123 | [42] 0.118 | [43] 0.19 | [44] 0.108 | [45] 0.219 | [46] 0.781 | [47] 0.401 | [48] 0.548 | [49] 0.454 | [50] 0.19 | [51] 0.639 | [52] 0.133 | [53] 0.605 | [54] 0.674 | [55] 0.134 | [56] 0.609 | [57] 0.254 | [58] 0.244 | [59] 0.154 | [60] 0.125 | [61] 0.612 | [62] 0.112 | [63] 0.124 | [64] 0.125 | [65] 0.694 | [66] 0.128 | [67] 0.753 | [68] 0.863 | [70] 0.527 | [71] 0.384
inactive: [3] 0.926 | [7] 0.927 | [9] 0.924 | [34] 0.914 | [69] 0.93

O=C1Nc2ccccc2/C1=C\c1cccc2ccccc12
inactive: [1] 0.97 | [2] 0.955 | [3] 0.971 | [4] 0.97 | [5] 0.977 | [6] 0.963 | [7] 0.972 | [8] 0.985 | [9] 0.969 | [10] 0.965 | [11] 0.815 | [12] 0.976 | [13] 0.982 | [14] 0.96 | [15] 0.773 | [16] 0.777 | [17] 0.809 | [18] 0.98 | [19] 0.964 | [20] 0.972 | [21] 0.904 | [22] 0.972 | [23] 0.792 | [24] 0.807 | [25] 0.708 | [27] 0.73 | [28] 0.741 | [29] 0.668 | [30] 0.968 | [31] 0.718 | [32] 0.914 | [33] 0.796 | [34] 0.966 | [35] 0.738 | [36] 0.798 | [37] 0.886 | [38] 0.855 | [39] 0.816 | [40] 0.968 | [41] 0.857 | [43] 0.803 | [44] 0.727 | [45] 0.803 | [46] 0.957 | [47] 0.862 | [48] 0.963 | [49] 0.964 | [50] 0.784 | [51] 0.96 | [52] 0.784 | [53] 0.958 | [54] 0.971 | [55] 0.752 | [56] 0.973 | [57] 0.808 | [58] 0.867 | [59] 0.885 | [60] 0.807 | [61] 0.966 | [62] 0.738 | [63] 0.78 | [64] 0.699 | [65] 0.967 | [67] 0.972 | [68] 0.959 | [69] 0.949 | [70] 0.953 | [71] 0.965
active: [26] 0.663 | [42] 0.667 | [66] 0.694
